Gli-Sufu antag: Gli-Sufu pathway antagonists, primary screen, luciferase luminescence, Sufu-KO-LIGHT cells, uHTS. Sufu-KO-LIGHT fibroblasts, Gli luciferase reporter luminescence. actives 0.74% (n = 340,000). inhibition, % at 5 µM;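 active = inhibition above about 55%, limit read from the data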;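 note: 0% = DMSO-treated cells and 100% = wells with medium but no cells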
NCOA3 inh: SRC3 coactivator transcriptional activity inhibitors, primary screen, cell-based, luminescence; HEK293 GAL4-SRC3 luciferase reporter; Nuclear receptor coactivator 3 (Homo sapiens), Q9Y6Q9; actives 0.17% (n = 360,000); inhibition, % at 3.6 µM;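 active = inhibition above a per-campaign cutoff, the mean of all compounds plus 3 SD, cut at about 60% in these data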;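 note: 0% = DMSO-treated cells and 100% = gossypol-treated cells at 36 µM; higher means less SRC3-driven luciferase light from the GAL4 reporter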
Target sequence (Q9Y6Q9 whole entry, looked up, the tested form may be a part): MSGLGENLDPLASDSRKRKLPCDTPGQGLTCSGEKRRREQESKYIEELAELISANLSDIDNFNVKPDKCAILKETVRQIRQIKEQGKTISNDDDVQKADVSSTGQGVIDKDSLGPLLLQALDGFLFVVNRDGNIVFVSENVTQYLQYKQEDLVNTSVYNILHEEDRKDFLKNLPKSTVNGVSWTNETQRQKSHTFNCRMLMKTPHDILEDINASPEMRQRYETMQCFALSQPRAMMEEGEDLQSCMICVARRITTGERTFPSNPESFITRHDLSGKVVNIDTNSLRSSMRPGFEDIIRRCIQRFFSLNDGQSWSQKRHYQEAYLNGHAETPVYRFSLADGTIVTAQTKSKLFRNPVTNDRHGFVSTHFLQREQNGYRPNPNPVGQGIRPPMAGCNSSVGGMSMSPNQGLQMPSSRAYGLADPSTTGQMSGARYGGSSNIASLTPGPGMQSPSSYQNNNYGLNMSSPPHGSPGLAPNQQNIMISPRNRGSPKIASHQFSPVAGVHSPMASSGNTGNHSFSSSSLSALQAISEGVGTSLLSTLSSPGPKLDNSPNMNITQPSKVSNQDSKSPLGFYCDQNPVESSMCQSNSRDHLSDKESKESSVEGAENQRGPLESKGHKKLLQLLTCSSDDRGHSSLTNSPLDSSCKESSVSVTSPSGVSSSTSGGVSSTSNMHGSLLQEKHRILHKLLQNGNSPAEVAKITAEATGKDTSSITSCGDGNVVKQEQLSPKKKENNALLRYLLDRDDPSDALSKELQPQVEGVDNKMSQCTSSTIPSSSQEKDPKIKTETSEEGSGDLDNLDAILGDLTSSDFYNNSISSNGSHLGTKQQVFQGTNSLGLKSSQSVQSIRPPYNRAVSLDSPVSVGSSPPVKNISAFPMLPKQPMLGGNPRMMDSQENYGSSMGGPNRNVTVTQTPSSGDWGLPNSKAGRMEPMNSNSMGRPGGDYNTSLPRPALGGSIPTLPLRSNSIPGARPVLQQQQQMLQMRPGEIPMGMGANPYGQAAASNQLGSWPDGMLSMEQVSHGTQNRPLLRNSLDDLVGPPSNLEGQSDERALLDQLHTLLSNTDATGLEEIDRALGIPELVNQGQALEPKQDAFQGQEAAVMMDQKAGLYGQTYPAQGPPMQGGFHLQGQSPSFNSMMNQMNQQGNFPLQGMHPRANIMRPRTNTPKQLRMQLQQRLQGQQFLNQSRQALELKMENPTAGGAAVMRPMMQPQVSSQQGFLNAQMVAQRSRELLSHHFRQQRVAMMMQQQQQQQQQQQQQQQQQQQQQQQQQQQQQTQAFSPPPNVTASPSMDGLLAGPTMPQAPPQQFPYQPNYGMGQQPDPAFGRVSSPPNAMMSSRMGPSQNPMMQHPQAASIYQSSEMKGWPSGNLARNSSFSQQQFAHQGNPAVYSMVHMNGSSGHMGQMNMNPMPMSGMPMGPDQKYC
SRC1 inh: SRC1 coactivator transcriptional activity inhibitors, primary screen, cell-based, luminescence; inhibition, % at 3.6 µM; actives 0.12% (n = 360,000); Nuclear receptor coactivator 1 (Homo sapiens), Q15788; HEK293 GAL4-SRC1 luciferase reporter; AID 588354, 2011;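 active = inhibition above the campaign mean plus 3 SD, with each screening campaign given its own cutoff, cut at about 60% in these data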;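 note: 0% = DMSO treated cells and 100% = gossypol at 36 µM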
NCOA2 inhibitor: inhibition of GAL4-SRC2 driven luciferase reporter, primary screen, SRC2 inhibitor project, cell-based, luminescence; Nuclear receptor coactivator 2 (Homo sapiens), Q15596; HEK293 GAL4-SRC2 luciferase reporter; inhibition, % at 9 µM; actives 0.17% (n = 370,000);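 active = inhibition above the mean inhibition of all tested compounds plus 3 SD, set per campaign, cut at about 52% in these data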;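 note: 0% = DMSO treated cells and 100% = cells given Gossypol at 36 µM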
LRH-1 inv ag: LRH-1 (NR5A2) inverse agonists, primary screen, cell-based, luminescence, HEK293T, StAR-luciferase reporter; Nuclear receptor subfamily 5 group A member 2 (Homo sapiens), O00482; LRH-1 transfected, 24 h; inhibition, % at 3.6 µM; actives 0.13% (n = 360,000);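 active = inhibition above the mean inhibition of all tested compounds plus 3 SD, cut at about 73% in these data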;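 note: 0% = DMSO wells and 100% = reporter-only cells lacking LRH-1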
NR2F2 inh: NR2F2 transcriptional activity inhibitors, primary screen, cell-based, luciferase reporter, HEK293T, luminescence. COUP transcription factor 2 (Homo sapiens), P24468. HEK293T NGFI-A luciferase reporter. inhibition, % at 8.6 µM. actives 0.7% (n = 370,000). AID 686940, 2013;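 active = inhibition above a per-plate cutoff, mean inhibition of test wells between control levels plus 3 SD, cut at about 38% in these data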;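 note: cells cotransfected with COUP-TFII expression vector driving the NGFI-A reporter; 0% = median of COUP-TF2 test wells and 100% = reporter-only cells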
VP16 Luc counter: Gal4-VP16 luciferase reporter inhibitors, counter-screen for COUP-TFII antagonist project, cell-based, luminescence, HEK293 | shares compounds with NR2F2 inh | inhibition, % at 8.5 µM | actives 25% (n = 2,500) | AID 687007, 2013; in the data active = inhibition above about 13%
NR2F2 inh conf: NR2F2 transcriptional activity inhibitors, confirmation, cell-based, luciferase reporter, HEK293, triplicate | shares compounds with NR2F2 inh | HEK293 NGFI-A luciferase reporter, luminescence | inhibition, % at 8.5 µM | actives 45% (n = 2,500) | AID 687008, 2013;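 active = mean inhibition over three repeats above a set limit taken from the earlier primary screen, cut at about 38% in these data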;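 note: 100% = cells given the luciferase reporter alone without the COUP-TF2 vector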
The depositor's hits bear a star; i = inactive; . = not tested or not shown. This is a sample that favours compounds with a hit; in the whole collection about 1.3% have one here.

SMILES	Gli-Sufu antag	NCOA3 inh	SRC1 inh	NCOA2 inhibitor	LRH-1 inv ag	NR2F2 inh	VP16 Luc counter	NR2F2 inh conf
CC(C)(C)[C@H]1C=C(C(=O)Nc2ccccc2)O[C@@H](OCCCCO)C1	-9	39	32	30	51	63*	-28	16
CCOC(=O)C1=C(C)N(Cc2ccccc2)C(=O)NC1c1ccccc1OS(=O)(=O)c1ccccc1[N+](=O)[O-] (centres undefined)	12	14	20	12	38	47*	1	34
CCC[C@H]1[C@@H](OC(=O)NCc2ccco2)CC[C@@]23CCCN2C(=O)CCC[C@@H]13	.	.	.	.	.	17	.	.
O=C(CN1CCN(C(=O)CNC(=O)c2ccc(-c3ccccc3)cc2)CC1)Nc1ccccc1Cl	.	3	11	-24	31	50*	-8	21
N/C(=N\OC(=O)c1cccc(F)c1)c1ccccn1	-68	-68	-120	-6	-114	-16	.	.
Cc1ccc(C)c(-c2nnc(NC(=O)c3ccco3)o2)c1	0	-6	-4	-31	-21	-3	.	.
COc1ccc(/C=C/c2nc3ccccc3n2C)cc1	45	27	6	58*	-31	64*	7	39*
CCCCCCCC/C=C\CCCCCCCC(=O)NCCO	-7	23	3	12	19	13	.	.
COCCn1c(C)cc(C2=NNC(=NC3CC3)SC2)c1C	91*	91*	89*	86*	87*	94*	89*	109*
On1ccccc1=S	74*	47	i	16	72	66*	87*	46*
COc1nc(OC)nc(N2CCC(C(=O)N(C)Cc3ccccc3F)CC2)n1	.	.	.	14	.	6	.	.
NC1=C(Br)C(=O)c2ncccc2C1=O	85*	88*	83*	75*	95*	81*	92*	93*
COc1ccc(N(CC(=O)NCc2ccc3c(c2)OCO3)C(=O)c2csnn2)cc1	-20	5	5	-41	-1	-26	.	.
Cc1ccc(C)c(NC(=O)NC2CCCCCCC2)c1	-8	13	5	-19	-7	4	.	.
COc1ccccc1NC(=O)Cn1c(C)cc(=O)c2cccc(OC)c21	43	23	33	31	26	51*	8	42*
N#Cc1c(NCc2ccccc2)ccnc1NCc1cccnc1	37	28	5	28	23	44*	2	42*
CN(C)S(=O)(=O)N1CCC(Oc2cccc(C(=O)NCCC3=CCCCC3)c2)CC1	8	12	5	27	11	56*	-8	17
O=C(Nc1ccc(Cc2ccncc2)cc1)c1ccc(S(=O)(=O)N2CCCC2)cc1	42	26	22	13	27	69*	11	52*
COc1ccccc1CNc1nc(NCc2ccccc2OC)c2sccc2n1	.	2	-4	16	2	53*	4	26
COc1cccc(NC(=O)C2CCCN2C(=O)NCc2ccccc2OC)c1 (centres undefined)	.	.	.	16	.	-9	.	.
Cc1scc(C(=O)N/N=C/c2ccc([N+](=O)[O-])o2)c1C	.	-1	14	71*	49	50*	57*	59*
CSc1ccccc1CNc1nc(NCC2CC2)nc2ccsc12	.	6	2	20	37	53*	5	24
O=c1oc(-c2ccccc2)cc2ccccc12	.	-52	-57	-50	-106	-47	.	.
COC(=O)c1ccc(COc2cccc3c2CCN(Cc2cccc(C)c2)C3=O)o1	28	8	-2	-1	-9	38*	-4	-1
COCCn1c(C)cc(C(=O)COC(=O)c2cc3c(s2)CCC3)c1C	7	-17	9	-14	6	-12	.	.
SMILES	Gli-Sufu antag	NCOA3 inh	SRC1 inh	NCOA2 inhibitor	LRH-1 inv ag	NR2F2 inh	VP16 Luc counter	NR2F2 inh conf
c1csc(CNc2ncnc3sccc23)c1	47	26	22	15	41	63*	11	46*
COc1ccc(CNc2ncnc3sccc23)cc1OC	30	21	-7	6	40	48*	-1	23
COc1ccc(OCC(=O)Nc2ccc(N3CCN(C(=O)c4ccccc4)CC3)c(Cl)c2)cc1	36	32	9	25	33	59*	-7	31
CCOC(=O)[C@]12CCCC=C1N(Cc1ccc(OC)cc1)C(=O)[C@@H]2CC(=O)N1CCCCC1	.	.	.	9	.	23	.	.
CC(=O)Nc1ccc(NC(=O)c2csc([C@H]3C[C@H](O)[C@@H](CO)O3)n2)cc1	.	6	5	-13	1	9	.	.
CCOC(=O)[C@]12CCCCC/C=C\1N(Cc1ccc(OC)cc1)C(=O)[C@H]2CC(=O)NCC12CC3CC(CC(C3)C1)C2	.	.	.	-7	.	-4	.	.
O=C(NCCc1c[nH]c2ccccc12)OCc1cn(Cc2cc(F)cc(F)c2)nn1	.	.	.	-3	.	-5	.	.
CCOC(=O)C(C)/C(C)=N\Nc1ccc([N+](=O)[O-])cc1[N+](=O)[O-] (centres undefined)	41	3	-41	18	-4	17	.	.
O=C(Nc1nc(=O)c2ccccc2s1)c1ccccc1	-77	-115	-107	-15	-68	-35	.	.
NC(=O)CSc1nnc(-c2ccc(S(=O)(=O)N3CCCC3)cc2)n1CC1CCCO1 (centres undefined)	-2	10	-7	-12	11	9	.	.
CCOC(=O)[C@@]12CCCC3=C1N(CCC3)C(=O)[C@H]2CC(=O)NCc1ccccc1	.	.	.	-1	.	-23	.	.
CCCC(=O)Nc1sc(C)c(C)c1C#N	20	13	4	-35	9	-11	.	.
CC1=CC(=O)C=C(C)C1=NOS(=O)(=O)c1ccccc1	4	-8	-6	-10	22	-11	.	.
CCN(c1cccc(C(F)(F)F)c1)S(=O)(=O)c1ccc2c(c1)CCN2C(C)=O	12	6	7	21	-1	47*	0	3
O=C1NC[C@@H](c2ccccc2)OC(=O)[C@@H](Cc2ccc(F)cc2)CC/C=C/C[C@@H]1CC(=O)N(CCO)Cc1ccccc1	6	-17	-3	9	-2	12	.	.
